Source: PubChem BioAssay AID463173 (ICCB-Longwood Screening Facility, Harvard Medical School, 2010)
The campaign covered roughly 52,000 compounds. About 4,300 (8.3%) were called active. The sample holds actives, similar compounds and a random draw of the others, so the mix is not that of the screen. A number with no mark means an inactive call. No stated cut-off is given here; in the data, active means survival mostly below about 52% (no sharp cut-off); inactive means mostly above about 56%.

Test system: DeltatarO mutant
Experiment: growth inhibition of S. aureus wild type versus tarO mutant, primary screen, teichoic acid synthesis inhibitors, RN4220, OD600 (AID 463173)
Details: OD600, 18 h, stronger effect = lower value, screened at 18.75 µg/mL (by protocol)

In order of falling survival:
1. COc1ccc(-c2cc(C(F)(F)F)n3nc(C(=O)NCC45CC6CC(CC(C6)C4)C5)cc3n2)cc1OC  137%
2. CCOc1ccc(NC(=O)c2cc3nc(-c4ccc(OC)cc4)cc(C(F)(F)F)n3n2)cc1  134%
3. CCOC(=O)c1c(C)sc(-c2c(-c3ccc(OC)c(F)c3)[nH]c3c2c(=O)[nH]c(=O)n3C)c1O  117%
4. COC(=O)c1c(C)sc(-c2c(-c3ccc(F)cc3)[nH]c3[nH]c(=O)[nH]c(=O)c23)c1O  116%
5. CCOC(=O)c1c(C)sc(-c2c(-c3cccc(Cl)c3)[nH]c3c2c(=O)n(C)c(=O)n3C)c1O  113%
6. COC(=O)c1c(C)sc(-c2c(-c3cccc(Cl)c3)[nH]c3c2c(=O)[nH]c(=O)n3C)c1O  113%
7. CCOC(=O)c1c(C)sc(-c2c(-c3ccc4c(c3)OCCO4)[nH]c3c2c(=O)[nH]c(=O)n3C)c1O  106%
8. CCOC(=O)c1c(C)sc(-c2c(-c3cc(C)ccc3C)[nH]c3c2c(=O)n(C)c(=O)n3C)c1O  105%
9. Cc1ccc(-c2nc(S(=O)(=O)c3ccccc3)c(N3CCN(c4ccccc4)CC3)o2)cc1  102%
10. Cc1nn2c(=O)cc(COC(=O)COc3ccccc3C)nc2s1  101%
11. O=C(CNCCCN1CCOCC1)Nc1ccc(OC(F)(F)F)cc1  99%
12. COc1cc(NS(=O)(=O)c2ccc(-c3cc(C)no3)cc2)cc(OC)c1  99%
13. CCc1ccc(-c2nn(CC(=O)NC3CCCCC3)c3c2cnc2ccc(OC)cc23)cc1  98%
14. Cc1ccc(-c2nc(S(=O)(=O)c3ccc(C)cc3)c(N3CCN(c4ccccc4)CC3)o2)cc1  97%
15. COC(=O)NCc1c(C)nn(-c2ccccc2)c1-n1cccc1  96%
16. CCCCN(CC)C(=O)c1c[nH]c2ccc(S(=O)(=O)N(C)c3ccc(Cl)cc3)cc2c1=O  95%
17. Cc1ccc(C)c(N2CCN(C(=O)c3cc4cc5ccc(C)cc5nc4s3)CC2)c1  95%
18. COCCn1c(=NC(=O)c2ccc3c(c2)OCCO3)sc2cc(NC(C)=O)ccc21  94%
19. O=C(Nc1cccc(Cl)c1Cl)c1cc2nc(-c3ccc(Cl)cc3)cc(C(F)(F)F)n2n1  93%
20. CCC(c1nnnn1CCOC)N(Cc1cc2ccc(OC)cc2[nH]c1=O)C1CCCC1 (stereo unspecified)  92%
21. N#Cc1c2c(c(-c3ccccc3)[nH]c1=S)CCCC2  91%
22. O=S(=O)(c1ccccc1)c1nc(-c2ccc(F)cc2)oc1N1CCOCC1  90%
23. Cc1cccc(C)c1NC(=O)CCSCCc1ccccn1  86%
24. Cc1ccc(S(=O)(=O)c2nc(-c3ccccc3)oc2N2CCN(c3ccccc3)CC2)cc1  85%
25. COc1ccc(NC(=O)C(=O)Nc2ccc3nc4n(c(=O)c3c2)CCCCC4)c(OC)c1  84%
26. O=C(NC12CC3CC(CC(C3)C1)C2)N1CCC(O)(c2ccc3c(c2)OCO3)CC1  81%
27. Cc1ccc(-c2cc(C(F)(F)F)n3nc(C(=O)Nc4ccc(Cl)cc4Cl)cc3n2)cc1  81%
28. CCc1ccc(NC(=O)CC(c2cc(OC)c(OC)c(OC)c2)N2Cc3ccccc3C2=O)cc1 (stereo unspecified)  79%
29. Cn1ncc(C(=O)N2CCN(c3ccccc3)CC2)c1C1CCN(C(=O)OC(C)(C)C)CC1  78%
30. COc1cccc(OC)c1C(=O)Nc1ccc2c(c1)N(C(C)=O)CCC2  78%
31. O=C(c1cc2nc(-c3ccccc3)cc(C(F)(F)F)n2n1)N1CCCC1  78%
32. COc1ccc(-c2nc(S(=O)(=O)c3ccccc3)c(N3CCCCC3)o2)cc1  74%
33. Cc1ccc(-c2nc(S(=O)(=O)c3ccc(C)cc3)c(N3CCCCCC3)o2)cc1  70%
34. COc1ccc(C2c3cccn3CCN2S(=O)(=O)c2ccc([N+](=O)[O-])cc2)cc1 (stereo unspecified)  69%
35. Cc1ccc(Cl)cc1NC(=O)Cn1cc2c(n1)CCCCC2  68%
36. Cc1c(C(=O)OC2CCC(C)CC2)[nH]c2c1C(=O)CC(c1ccc(N(C)C)cc1)C2 (stereo unspecified)  68%
37. COc1ccc(N2CCN(C(=O)c3cccc4ccccc34)CC2)cc1  66%
38. COc1cccc(CNC(=O)CN2C(=O)N(c3ccc(C)cc3C)S(=O)(=O)c3ccccc32)c1OC  65%
39. CC(=O)c1cccc(NC(=O)c2oc3c(c2C)-c2nn(Cc4ccc(Cl)cc4)cc2CC3)c1  64%
40. COc1cc2c(cc1OC)C(c1cccc(Cl)c1)CC(=O)N2 (stereo unspecified)  63%
41. O=C(Nc1cccc(C(F)(F)F)c1)c1cc2nc(-c3ccccc3)cc(C(F)(F)F)n2n1  60%
42. O=S(=O)(c1ccccc1)c1nc(-c2cccc(Cl)c2)oc1N1CCOCC1  57%
43. COc1ccc(-c2nc(S(=O)(=O)c3ccc(C)cc3)c(N3CCCCC3)o2)cc1  54%
44. CCc1ccc(-c2[nH]c3c(c2-c2sc(C)c(C(=O)OC)c2O)c(=O)n(C)c(=O)n3C)cc1  51%
45. COC(=O)c1c(C)sc(-c2c(-c3ccc4c(c3)OCCO4)[nH]c3[nH]c(=O)[nH]c(=O)c23)c1O  50%

For `Cc1ccc(-c2nc(S(=O)(=O)c3ccc(C)cc3)c(N3CCCCC3)o2)cc1`, the survival was 0% (active).
For `O=S(=O)(c1ccccc1)c1nc(-c2ccc(F)cc2)oc1N1CCCCCC1`, the survival was 33% (active).
In the case of `Cc1ccc(S(=O)(=O)c2nc(-c3ccccc3)oc2N2CCCCCC2)cc1`, the survival is reported as 22% (active).
With `CC(C)(C)c1ccc(-c2nc(S(=O)(=O)c3ccccc3)c(N3CCOCC3)o2)cc1` the survival was 37% (active).
In the case of `O=C(NCC12CC3CC(CC(C3)C1)C2)c1cc2nc(-c3ccccc3)cc(C(F)(F)F)n2n1`, the survival is reported as -4% (active).
With `O=C(NCC12CC3CC(CC(C3)C1)C2)c1cc2nc(-c3ccc(Cl)cc3)cc(C(F)(F)F)n2n1` the survival was 31% (active).
`COc1ccc(-c2cc(C(F)(F)F)n3nc(C(=O)NCC45CC6CC(CC(C6)C4)C5)cc3n2)cc1` was tested, and the survival was 29% (active).
For `CCc1ccc(-c2[nH]c3c(c2-c2sc(C)c(C(=O)OC)c2O)c(=O)[nH]c(=O)n3C)cc1`, the survival was 23% (active).
For `COC(=O)c1c(C)sc(-c2c(-c3ccc4c(c3)OCCO4)[nH]c3c2c(=O)[nH]c(=O)n3C)c1O`, the survival was 37% (active).
In the case of `COC(=O)c1c(C)sc(-c2c(-c3cccc(OC)c3)[nH]c3c2c(=O)[nH]c(=O)n3C)c1O`, the survival is reported as 43% (active).
For `CCOC(=O)c1c(C)sc(-c2c(-c3cc(C)ccc3C)[nH]c3c2c(=O)[nH]c(=O)n3C)c1O`, the survival was 40% (active).
